# The other results are listed elsewhere or left out. Active and inactive are the calls of the source.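 Rule for the calls, unless noted: active = membrane potential signal drops by more than 5 SD from the mean control signal, in both duplicate plates; inactive = the rest.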
# Columns and labels:
# [1] = nonspecific voltage dye response without TRPC6 – cell-based, parental HEK293, counter-screen for TRPC6 modulator project, confirmation (AID 488924;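 active = membrane potential signal moves up or down beyond 5 SD from buffer-only wells, on both duplicate plates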); details: parental HEK293, membrane potential dye fluorescence; at 10 µM
# [2] = membrane potential response modulators in host HEK293 cells – cell-based, second counter-screen, parental HEK293, membrane potential dye, counter-screen for TRPC6 modulator project, confirmation (AID 488926); details: parental HEK293, membrane potential dye fluorescence, at 10 µM, after compound, maximal acetylcholine stimulation; hits give high values;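 for inhibition: plate controls were acetylcholine ECmax control wells for no effect and buffer only wells for full effect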
# [3] = test system: Transient receptor potential cation channel subfamily C member 4 (mouse); test: off-target membrane potential effects via mouse TRPC4 – cell-based, HEK293 TRPC4/mu-opioid, membrane potential dye, selectivity assay for TRPC6 modulator project, confirmation (AID 488927;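 active = membrane potential signal moved up or down beyond 5 SD of buffer control wells, in both duplicate plates, actives on both sides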;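 for percent change from control (negative = decrease, positive = increase): plate controls were assay buffer wells for no effect and DAMGO maximal-effect wells for full effect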); details: membrane potential fluorescence, at 10 µM
# [4] = test system: TRPC4 (transient receptor potential cation channel C4), mouse; test: DAMGO-evoked mouse TRPC4 response blockade – cell-based, second screen, HEK293 TRPC4/mu-opioid, membrane potential dye, selectivity assay for TRPC6 modulator project, confirmation (AID 488928;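 active = drop in membrane potential signal beyond 5 SD of the control wells in both duplicate plates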;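 note: TRPC4 counter screen for TRPC6 hits run under conditions tuned for TRPC6 not TRPC4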); details: membrane potential dye fluorescence, at 10 µM, stimulated with maximal-effect DAMGO; hits give high values
# [5] = biological target: Short transient receptor potential channel 6 (Mus musculus) (UniProt Q61143); test: blockers of TRPC6 cation channel activity – HEK293 cells, membrane potential dye, duplicate, confirmation (AID 488960;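 active = fluorescence ratio falls more than 5 SD below the full-stimulation control mean, in both duplicate runs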;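 for inhibition: integrated fluorescence ratio of peak minus minimum over baseline after agonist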); details: ACh-evoked depolarization, at 10 µM; hits give high values
# [6] = biological target: Short transient receptor potential channel 6 (Mus musculus) (UniProt Q61143); test: mouse TRPC6 channel activators, confirmation, HEK293 cells, membrane potential dye, duplicate (AID 488961;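 active = ratio signal rise beyond 5 SD above unstimulated control wells' mean, seen in both duplicate runs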;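 for activation: plate controls were buffer EC0 wells for no effect and acetylcholine ECmax response for full effect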); details: HEK293-TRPC6 membrane potential dye fluorescence, FDSS, at 10 µM; hits give high values
# [7] = nonspecific flux increase, KCNQ1-free cells – parental CHO cells, counter-screen for KCNQ1 potentiator project (AID 493006;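 active = duplicate-averaged activation above buffer control mean plus 5 SD of those controls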;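 for activation: fluorescence ratio of max minus min over baseline after K+ and Tl+ depolarization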); details: parental CHO-K1 cells, FluxOR thallium flux, at 10 µM; hits give high values
# [8] = biological target: Potassium voltage-gated channel subfamily KQT member 1 (Homo sapiens) (UniProt P51787); test: enhancement of KCNQ1 channel thallium flux – FluxOR thallium flux, CHO cells, duplicates, confirmation (AID 493007;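 active = potentiation averaged over duplicate wells exceeding buffer-only control mean by more than 3 SD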;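 for outcome: cells depolarized by a potassium plus thallium sulfate stimulus after compound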;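 for potentiation: 0% = buffer-only wells and 100% = R-L3 activator control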); details: KCNQ1 cell line, FluxOR thallium flux fluorescence, at 10 µM; hits give high values, % of reference activator effect, buffer zero
# [9] = biological target: Potassium voltage-gated channel subfamily KQT member 2 (Rattus norvegicus) (UniProt O88943); test: KCNQ2 thallium flux enhancement – KCNQ2-CHO-K1 cells, selectivity assay for KCNQ1 potentiator project (AID 493009;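 active = mean duplicate potentiation above the buffer control mean plus 5 SD of buffer wells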;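 note: assay conditions were tuned for KCNQ1 rather than KCNQ2 modulators; signal is max minus min fluorescence divided by baseline after thallium stimulus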); details: FluxOR thallium flux fluorescence, at 10 µM; hits give high values, scaled: buffer 0, activator control 100
# [10] = biological target: Potassium voltage-gated channel subfamily KQT member 1 (Homo sapiens) (UniProt P51787); test: KCNQ1 activators by electrophysiology – IonWorks patch clamp, KCNQ1-CHO cells, orthogonal assay for KCNQ1 potentiator project, confirmation (AID 493184;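 active = current rise at least 3 SD above the untreated control mean in each of two repeat wells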); details: automated patch clamp current, at 10 µM; hits give high values
# [11] = biological target: Potassium voltage-gated channel subfamily KQT member 1 (Homo sapiens) (UniProt P51787); test: blockers of human KCNQ1 channel – cell-based, Tl flux, duplicate, confirmation (AID 588353;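 active = primary screen active, with duplicate mean exceeding buffer control mean plus 3 SD of buffer wells, cut at about 28% in these data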;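 note: 0% = buffer control ratio and 100% = XE991 inhibitor control ratio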); details: KCNQ1 cell line, FluxOR thallium flux fluorescence, at 10 µM, hits give high values
# [12] = nonspecific activity in CHO-K1 cells without KCNQ1 – parental CHO cells, Tl flux, counter-screen for KCNQ1 inhibitor project (AID 588366;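 active = mean of duplicate thallium-flux fluorescence ratios in parental host cells more than 5 SD below the buffer control mean, cut at about 0.38 in these data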;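 note: ratio is peak minus minimum fluorescence divided by baseline fluorescence; actives read low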); details: parental CHO-K1, FluxOR thallium flux fluorescence ratio; at 10 µM; hits give low values; zero means no signal rise above baseline
# [13] = biological target: Potassium voltage-gated channel subfamily KQT member 2 (Rattus norvegicus) (UniProt O88943); test: block of rat KCNQ2 potassium channel – cell-based, selectivity assay for KCNQ1 inhibitor project (AID 651746;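 active = mean percent inhibition of the KCNQ2 thallium signal more than 5 SD above the buffer-only control wells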;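 note: 0% = buffer control wells and 100% = XE-991 inhibitor control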); details: KCNQ2 cells, FluxOR thallium flux fluorescence, at 10 µM; hits give high values
# [14] = biological target: Potassium voltage-gated channel subfamily E member 1 (Homo sapiens) + Potassium voltage-gated channel subfamily KQT member 1 (Homo sapiens) (UniProt P15382+P51787); test: block of human IKs channel complex – CHO-K1 cells, thallium flux, FluxOR, selectivity assay for KCNQ1 inhibitor project (AID 652147;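 active = mean percent inhibition of duplicate wells above the buffer-only control mean plus 3 SD of those controls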;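 note: 0% = buffer only wells and 100% = XE-991 inhibitor control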); details: KCNQ1/KCNE1 cells, FluxOR thallium flux fluorescence, at 10 µM; hits give high values
# Sequence of Potassium voltage-gated channel subfamily E member 1 (Homo sapiens) + Potassium voltage-gated channel subfamily KQT member 1 (Homo sapiens) (P51787 whole entry, looked up): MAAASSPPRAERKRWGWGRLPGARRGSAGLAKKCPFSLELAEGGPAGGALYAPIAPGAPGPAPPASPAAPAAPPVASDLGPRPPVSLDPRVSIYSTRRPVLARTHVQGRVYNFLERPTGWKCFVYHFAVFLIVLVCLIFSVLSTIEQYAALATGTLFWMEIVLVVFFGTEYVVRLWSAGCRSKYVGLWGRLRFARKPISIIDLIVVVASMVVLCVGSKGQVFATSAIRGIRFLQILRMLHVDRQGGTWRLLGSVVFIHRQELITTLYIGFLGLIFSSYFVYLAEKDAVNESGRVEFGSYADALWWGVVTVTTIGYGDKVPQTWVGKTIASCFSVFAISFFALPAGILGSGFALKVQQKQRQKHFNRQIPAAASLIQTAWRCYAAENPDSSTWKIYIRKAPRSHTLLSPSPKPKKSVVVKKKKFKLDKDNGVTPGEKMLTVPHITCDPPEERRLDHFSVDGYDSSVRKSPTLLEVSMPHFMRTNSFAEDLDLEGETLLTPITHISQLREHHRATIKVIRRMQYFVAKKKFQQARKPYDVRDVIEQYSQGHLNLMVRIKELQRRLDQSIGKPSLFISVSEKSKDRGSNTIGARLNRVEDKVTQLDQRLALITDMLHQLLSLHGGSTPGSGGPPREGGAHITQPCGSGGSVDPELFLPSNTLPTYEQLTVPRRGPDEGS
# Sequence of Short transient receptor potential channel 6 (Mus musculus) (Q61143 whole entry, looked up): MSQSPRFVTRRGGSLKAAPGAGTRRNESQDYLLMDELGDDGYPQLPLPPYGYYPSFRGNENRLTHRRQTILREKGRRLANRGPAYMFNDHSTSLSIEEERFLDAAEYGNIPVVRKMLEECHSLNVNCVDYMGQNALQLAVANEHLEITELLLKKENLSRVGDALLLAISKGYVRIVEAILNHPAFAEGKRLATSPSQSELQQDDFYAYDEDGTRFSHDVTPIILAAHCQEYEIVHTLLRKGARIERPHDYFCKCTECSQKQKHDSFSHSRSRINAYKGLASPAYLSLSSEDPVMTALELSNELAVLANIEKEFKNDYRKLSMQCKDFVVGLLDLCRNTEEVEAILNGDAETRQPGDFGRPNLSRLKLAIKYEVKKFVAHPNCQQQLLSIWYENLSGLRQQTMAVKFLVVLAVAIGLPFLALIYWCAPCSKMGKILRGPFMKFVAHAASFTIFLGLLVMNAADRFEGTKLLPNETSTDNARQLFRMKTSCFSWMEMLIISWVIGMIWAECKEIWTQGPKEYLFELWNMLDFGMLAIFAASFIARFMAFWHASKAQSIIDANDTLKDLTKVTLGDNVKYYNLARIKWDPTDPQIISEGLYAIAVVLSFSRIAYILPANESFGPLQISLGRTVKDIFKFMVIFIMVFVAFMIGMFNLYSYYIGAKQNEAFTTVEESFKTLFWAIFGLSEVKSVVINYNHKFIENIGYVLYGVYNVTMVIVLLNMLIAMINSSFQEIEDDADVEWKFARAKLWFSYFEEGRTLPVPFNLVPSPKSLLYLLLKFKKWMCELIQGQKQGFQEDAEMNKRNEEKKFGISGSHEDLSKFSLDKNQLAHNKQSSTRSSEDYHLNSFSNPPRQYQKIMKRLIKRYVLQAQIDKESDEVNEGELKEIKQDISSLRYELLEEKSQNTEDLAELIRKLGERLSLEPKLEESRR
# Sequence of Potassium voltage-gated channel subfamily KQT member 2 (Rattus norvegicus) (O88943 whole entry, looked up): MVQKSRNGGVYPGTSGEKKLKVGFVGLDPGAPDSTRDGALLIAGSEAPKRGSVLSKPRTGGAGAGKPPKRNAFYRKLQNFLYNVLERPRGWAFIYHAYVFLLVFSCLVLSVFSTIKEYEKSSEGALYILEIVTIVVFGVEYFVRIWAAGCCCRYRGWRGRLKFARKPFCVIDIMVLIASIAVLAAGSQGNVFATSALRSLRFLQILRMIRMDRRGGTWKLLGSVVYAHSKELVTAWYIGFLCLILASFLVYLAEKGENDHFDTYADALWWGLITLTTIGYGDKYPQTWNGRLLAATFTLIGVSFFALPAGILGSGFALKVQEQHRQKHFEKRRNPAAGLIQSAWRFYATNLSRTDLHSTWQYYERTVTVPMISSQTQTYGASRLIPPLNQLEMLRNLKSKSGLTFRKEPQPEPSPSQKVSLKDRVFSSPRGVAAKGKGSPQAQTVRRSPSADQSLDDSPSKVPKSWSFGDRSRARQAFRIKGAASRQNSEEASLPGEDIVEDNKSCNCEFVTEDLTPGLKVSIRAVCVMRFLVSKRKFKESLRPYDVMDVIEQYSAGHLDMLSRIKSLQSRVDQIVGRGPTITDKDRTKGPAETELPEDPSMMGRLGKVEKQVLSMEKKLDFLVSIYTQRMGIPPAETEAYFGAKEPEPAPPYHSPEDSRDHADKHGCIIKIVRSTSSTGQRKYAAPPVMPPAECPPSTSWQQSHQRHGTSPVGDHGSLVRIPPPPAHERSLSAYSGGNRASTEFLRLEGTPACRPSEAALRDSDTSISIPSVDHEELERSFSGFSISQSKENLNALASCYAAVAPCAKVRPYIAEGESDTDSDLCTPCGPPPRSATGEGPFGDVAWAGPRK
# Sequence of Potassium voltage-gated channel subfamily KQT member 1 (Homo sapiens) (P51787 whole entry, looked up): as the sequence (P51787 whole entry, looked up) above
smiles,measurement,setting,value
CCCc1cc(=O)oc2c(C)c(O)c(CN3CCCCC3)cc12,outcome,[1],inactive
same,outcome,[2],inactive
same,outcome,[3],inactive
same,outcome,[4],inactive
same,inhibition,[5],54.5% (active)
same,outcome,[6],inactive
Nc1c(C(=O)c2cccs2)sc2nsc(SCCN3CCCCC3)c12,membrane potential signal change,[1],238% (active)
same,outcome,[2],inactive
same,"percent change from control (negative = decrease, positive = increase)",[3],174% (active)
same,outcome,[4],inactive
same,outcome,[5],inactive
same,outcome,[6],inactive
O=C(Nc1nnc(-c2ccc3c(c2)CCCC3)o1)c1ccccc1,activation,[7],266% (active)
same,potentiation,[8],130% (active)
same,potentiation,[9],400% (active)
same,outcome,[10],inactive
CCCCc1nc(NCCN)c(C#N)c2c1CSC(C)(C)C2,outcome,[1],inactive
same,outcome,[2],inactive
same,outcome,[3],inactive
same,inhibition,[4],56.5% (active)
same,outcome,[5],inactive
same,outcome,[6],inactive
O=C1c2cccc3cccc(c23)C(=O)N1c1cccc(O)c1,outcome,[7],inactive
same,outcome,[8],inactive
same,outcome,[9],inactive
same,outcome,[10],inactive
C/C(=N\Nc1nc2ccccc2[nH]1)c1cccs1,membrane potential signal change,[1],-108% (active)
same,inhibition,[2],73.5% (active)
same,"percent change from control (negative = decrease, positive = increase)",[3],-24% (active)
same,inhibition,[4],85% (active)
same,inhibition,[5],76% (active)
same,outcome,[6],inactive
COc1ccccc1C(CNC(=O)c1cccc(NS(=O)(=O)c2ccc(Br)cc2)c1)N(C)C (configuration not stated),outcome,[1],inactive
same,outcome,[2],inactive
same,outcome,[3],inactive
same,inhibition,[4],32.5% (active)
same,inhibition,[5],44% (active)
same,outcome,[6],inactive
CN1CCN(/N=C/c2ccc(-c3ccc([N+](=O)[O-])cc3)o2)CC1,membrane potential signal change,[1],407% (active)
same,outcome,[2],inactive
same,"percent change from control (negative = decrease, positive = increase)",[3],65.5% (active)
same,inhibition,[4],43.5% (active)
same,activation,[6],158% (active)
Cc1ccccc1NC(=O)CNc1ccccc1N1CCCCC1,outcome,[1],inactive
same,outcome,[2],inactive
same,outcome,[3],inactive
same,inhibition,[4],52.5% (active)
same,outcome,[5],inactive
same,outcome,[6],inactive
CCOC(=O)c1sc2nc(CSCC(=O)OCc3ccc(C(=O)OC)o3)[nH]c(=O)c2c1C,membrane potential signal change,[1],148% (active)
same,outcome,[2],inactive
same,outcome,[3],inactive
same,outcome,[4],inactive
same,inhibition,[5],90% (active)
same,activation,[6],134% (active)
Cc1cc(C)c2nc3nc(C)cc(C)c3c(N)c2c1,outcome,[1],inactive
same,inhibition,[2],76.5% (active)
same,"percent change from control (negative = decrease, positive = increase)",[3],-31% (active)
same,inhibition,[4],48% (active)
same,outcome,[5],inactive
same,outcome,[6],inactive
O=C(Nc1cccc(Cl)c1)Nc1ccccc1NS(=O)(=O)c1cccs1,outcome,[1],inactive
same,outcome,[2],inactive
same,"percent change from control (negative = decrease, positive = increase)",[3],-12.5% (active)
same,inhibition,[4],36.5% (active)
same,outcome,[5],inactive
same,outcome,[6],inactive
same,inhibition,[11],122% (active)
same,fluorescence ratio (Tl flux),[12],0.346 (active)
same,inhibition,[13],78.7% (active)
same,inhibition,[14],109% (active)
Cc1cccn2c(=O)c3cc(C#N)c(=O)n(CCCN4CCOCC4)c3nc12,membrane potential signal change,[1],-248% (active)
same,inhibition,[2],112% (active)
same,"percent change from control (negative = decrease, positive = increase)",[3],-54% (active)
same,inhibition,[4],47.5% (active)
same,inhibition,[5],67.5% (active)
same,outcome,[6],inactive
CN(C)c1ccc(/C=C2\NC(=S)N(Cc3ccccc3)C2=O)cc1,membrane potential signal change,[1],267% (active)
same,outcome,[2],inactive
same,"percent change from control (negative = decrease, positive = increase)",[3],126% (active)
same,outcome,[4],inactive
same,outcome,[5],inactive
same,outcome,[6],inactive
CCN(CC)S(=O)(=O)c1ccc(N2CC(C(=O)NCc3cccnc3)CC2=O)cc1 (configuration not stated),outcome,[1],inactive
same,outcome,[2],inactive
same,outcome,[3],inactive
same,outcome,[4],inactive
same,outcome,[5],inactive
same,outcome,[6],inactive
COC(=O)c1c(NC(=O)c2ccc(S(=O)(=O)N3CCOCC3)cc2)sc2c1CCN(C(C)C)C2,membrane potential signal change,[1],-96% (active)
same,outcome,[2],inactive
same,"percent change from control (negative = decrease, positive = increase)",[3],-33% (active)
same,inhibition,[4],37.5% (active)
same,outcome,[5],inactive
same,outcome,[6],inactive
CCN1CCN(c2ccc([N+](=O)[O-])cc2C(=O)c2ccc(Cl)cc2)CC1,membrane potential signal change,[1],150% (active)
same,outcome,[2],inactive
same,"percent change from control (negative = decrease, positive = increase)",[3],20.5% (active)
same,inhibition,[4],63.5% (active)
same,outcome,[5],inactive
same,outcome,[6],inactive
CCCC(=O)Nc1ccc(C(=O)NCCCn2ccnc2)cc1,outcome,[1],inactive
same,outcome,[2],inactive
same,outcome,[3],inactive
same,outcome,[4],inactive
same,outcome,[5],inactive
same,outcome,[6],inactive
CCCCCCn1cc(C(=O)O)c(=O)c2cc(F)c(N3CCCCC3)cc21,outcome,[1],inactive
same,outcome,[2],inactive
same,"percent change from control (negative = decrease, positive = increase)",[3],11% (active)
same,outcome,[4],inactive
same,outcome,[5],inactive
same,activation,[6],39.5% (active)
Cc1nn(Cc2ccc(C(=O)N3N=C(C(F)F)CC3(O)C(F)F)cc2)c(C)c1[N+](=O)[O-] (configuration not stated),outcome,[1],inactive
same,outcome,[2],inactive
same,"percent change from control (negative = decrease, positive = increase)",[3],-17.5% (active)
same,outcome,[4],inactive
same,outcome,[5],inactive
same,outcome,[6],inactive
CCc1ccc(OCC(=O)N(Cc2ccccc2)C2CCS(=O)(=O)C2)cc1 (configuration not stated),outcome,[1],inactive
same,outcome,[2],inactive
same,"percent change from control (negative = decrease, positive = increase)",[3],8.5% (active)
same,outcome,[4],inactive
same,outcome,[5],inactive
same,outcome,[6],inactive
O=C(C1CCN(S(=O)(=O)Cc2ccccc2)CC1)N1CCCc2ccccc21,membrane potential signal change,[1],90% (active)
same,outcome,[2],inactive
same,"percent change from control (negative = decrease, positive = increase)",[3],8.5% (active)
same,outcome,[4],inactive
same,outcome,[5],inactive
same,outcome,[6],inactive
CN1CCN(c2nc(Nc3ccc(O)cc3)nc3ccccc23)CC1,membrane potential signal change,[1],-221% (active)
same,inhibition,[2],65.5% (active)
same,"percent change from control (negative = decrease, positive = increase)",[3],-38% (active)
same,inhibition,[4],71% (active)
same,inhibition,[5],67.5% (active)
same,outcome,[6],inactive

# Source: PubChem BioAssay
